V-ATPase pH: yeast V-ATPase proton transport regulation by pHLuorin. response, % at 10 µM. 0.37% of 350,000 active. S. cerevisiae, pHLuorin cytosolic pH fluorescence. AID 504577; in the data active means response mostly above about 7.3%, no sharp cut-off; inactive means mostly below about 5.4%; further: actives read high
PfHsp90 yeast 2: growth inhibition of yeast expressing Plasmodium Hsp90; inhibition, % at 9.4 µM; S. cerevisiae expressing PfHsp90, BacTiter-Glo ATP, 48 h; yeast lacking PDR1 and PDR3 efflux regulators; 0.32% of 310,000 active;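 active means every replicate shows inhibition above about 80%, whatever the replicate mean, limit read from the data; inconclusive means mean inhibition reaches the set limit but some replicate falls short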
tim23-1 inh: inhibits growth of tim23-1 mutant yeast | 1.3% of 330,000 active | S. cerevisiae tim23-1 growth, BacTiter-Glo luminescence, 24 h | inhibition, % at 20 µM;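 active means growth inhibition of the mutant yeast at or above 50%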;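 further: temperature-sensitive mutant grown at 25 °C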
tim10-1 inh: inhibits growth of tim10-1 mutant yeast | S. cerevisiae tim10-1 ts strain growth, BacTiter-Glo, 24 h | 2.2% of 330,000 active | inhibition, % at 20 µM;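 active means inhibition of at least 40%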;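 further: mutant grown at 25 °C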
TIM10 inh: TIM10 yeast growth inhibition; 1.4% of 330,000 active; AID 463195; S. cerevisiae TIM10 strain growth, BacTiter-Glo luminescence, 24 h; inhibition, % at 10 µM;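 active means inhibition of 40% or more at the single tested concentration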;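 further: wild-type TIM10 isogenic control strain grown at permissive 25 °C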
SKKanGAS inh: blocks kanamycin growth of S. pyogenes SKKanGAS strain | BacTiter-Glo, 6 h | 1.3% of 300,000 active | AID 1662 | inhibition, % at 7.5 µM;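 active means mean replicate score, as percent of positive control median, at least 50; inconclusive means mean below 50 but one replicate at or above 50; inactive means mean and every replicate below 50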;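 further: strain carries kanamycin resistance gene driven by streptokinase promoter and grows in 40 µg/ml kanamycin; loss of luminescence reflects streptokinase promoter inhibition or plain growth inhibition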
Each line names hits and unclear results; the compound was inactive in the other large screens. Compounds with a hit are over-represented: about 4.6% of the library has one in this group of screens.

COc1ccc(NC(=O)Cn2c(=O)c(C)nc3ccccc32)cc1Cl	none
O=C(c1cnn2c(-c3ccccc3)cc(-c3ccccc3)nc12)N1CCN(Cc2ccccc2)CC1	none
CCC(C)C(=O)Nc1nnc(SCC(=O)Nc2ccc(F)cc2)s1 (stereo not drawn)	none
CC1=NN(c2nc(-c3ccc(F)cc3)cs2)C(=O)C1	none
Cc1ccccc1C(=O)Nc1ccccc1N1CCN(C(=O)c2ccccc2)CC1	SKKanGAS inh 55
COc1ccc(/C=C2\Oc3cc(OCC(N)=O)ccc3C2=O)cc1OC	none
CC12CCC(C/C1=N\N=C1\NC(=O)/C(=C\c3cccc(Br)c3)S1)C2(C)C (stereo not drawn)	SKKanGAS inh 104
O=C(CCc1ccccc1)NNC(=S)NC(=O)c1ccc(Cl)cc1	SKKanGAS inh 60.7 (no result: V-ATPase pH, PfHsp90 yeast 2)
O=C(O)CC(NC(=O)CC(c1ccccc1)c1ccccc1)c1cccc([N+](=O)[O-])c1 (stereo not drawn)	none
CC1CCN(c2ccccc2NC(=O)c2ccc(Br)o2)CC1	SKKanGAS inh 88
Nc1ccc2c(c1)C(=NO)c1cc([N+](=O)[O-])ccc1-2	none (no result: tim23-1 inh, tim10-1 inh, TIM10 inh, SKKanGAS inh)
Cc1ccc(S(=O)(=O)c2c(C)nn(-c3ccccc3)c2OC(=O)c2ccc(Br)o2)cc1	none (no result: tim23-1 inh, tim10-1 inh, TIM10 inh, SKKanGAS inh)
CCN(CC)C(=O)[C@H]1CC(CC(=O)NCCN2CCOCC2)C(=O)N2CCc3c([nH]c4ccccc34)[C@]12C (stereo partly drawn)	none (no result: SKKanGAS inh)
Cc1ccc(NC2=C(NC(=O)c3ccccc3)C(=O)c3ccccc3C2=O)cc1Cl	SKKanGAS inh 73.7
O=c1c2ccccc2ncn1Cc1ccc(Cl)cc1	none (no result: PfHsp90 yeast 2)
O=C(COc1ccc(Cl)cc1Cl)Nc1ccc(CN2CCOCC2)cc1	SKKanGAS inh 103.4
Cc1cccc(C)c1NC(=O)c1nc(S(=O)(=O)Cc2ccccc2)ncc1Cl	none
CC(=O)O[C@H]1[C@H](O)[C@H](Oc2c(O)c(C)c3c4c2[C@@H](C)CC[C@@H]4[C@@H](C)C[C@H]3C=C(C)C)O[C@@H](C)[C@H]1O	PfHsp90 yeast 2 118.1 (no result: SKKanGAS inh)
Cc1cc(C)n(C(=O)/C(C#N)=N\Nc2ccccc2[N+](=O)[O-])n1	none
Oc1c(C(Nc2nccs2)c2ccc(C(F)(F)F)cc2)ccc2cccnc12 (stereo not drawn)	PfHsp90 yeast 2 102, SKKanGAS inh 91 (no result: tim23-1 inh, tim10-1 inh, TIM10 inh)
O=C(Nc1ccnn1C1CCN(Cc2ccccc2OC(F)F)CC1)c1cccnc1	none
CCCOC(=O)c1ccc(Oc2cn[nH]c2-c2ccc(OCC(=O)NN)cc2O)cc1	SKKanGAS inh 83
CC(CNC(=O)C(=O)NC(C)CCc1ccccc1)Cc1ccccc1 (stereo not drawn)	none
CNc1nc(-c2ccccc2)nc(-c2ccccc2)c1C#N	none
CC(C)CC(=O)NC(NC(=S)Nc1cccc2cccnc12)C(Cl)(Cl)Cl (stereo not drawn)	none
S=c1[nH]nc(-c2cccs2)n1/N=C/c1c(Cl)cccc1Cl	SKKanGAS inh 63
C/C(=N\NC(=O)c1cc(Br)ccc1O)c1ccccn1	SKKanGAS inh 97
Cc1cccc(NC(=O)c2nc[nH]c2C(=O)N[C@@H](Cc2ccccc2)C(=O)OC(C)(C)C)c1	SKKanGAS inh 98
Cc1cc2c(cc3c(=O)n(CC(=O)NCCCN4CC(C)CC(C)C4)ncn32)s1 (stereo not drawn)	none
Cc1cc(C(=O)N/N=C/c2c(C)[nH]n(-c3ccccc3)c2=O)n[nH]1	none
CCc1cc(-c2n[nH]c(C)c2Oc2ccc(C(C)C)cc2)c(O)cc1O	SKKanGAS inh 109 (no result: PfHsp90 yeast 2)
C=CCOc1c(Br)cc(CNn2c(C)n[nH]c2=S)cc1OC	none
CCCC[n+]1ccn(C2=C([O-])c3ccccc3C(=O)/C2=N\S(=O)(=O)c2ccccc2)c1	SKKanGAS inh 59.0
CC(=O)Nc1ccc(C#Cc2ccc(NC(C)=O)cc2)cc1	SKKanGAS inh 84
CCOc1ccccc1C(=O)NC(C(=O)OCC(=O)Nc1nnc(-c2ccccc2)o1)C(C)C (stereo not drawn)	SKKanGAS inh 60.3
O=C(CNC(=O)c1ccco1)NCc1nc2ccccc2[nH]1	SKKanGAS inh 50.7
COc1ccc(CN2C(=O)C(CC(=O)NCC3CCCCC3)CC(C(=O)N3CCOCC3)=C2C)cc1 (stereo not drawn)	none (no result: PfHsp90 yeast 2, tim23-1 inh, tim10-1 inh, TIM10 inh, SKKanGAS inh)
Cc1ccc(NC(=O)COC(=O)c2ccc(Cl)nc2)cc1S(=O)(=O)N1CCCCC1	none (no result: SKKanGAS inh)
CN(C(=O)COC(=O)c1cc(-c2ccc(Cl)s2)nc2ccccc12)C1CCS(=O)(=O)C1 (stereo not drawn)	V-ATPase pH 12
COC(=O)c1nc(NC(=S)NC(=O)c2cccs2)sc1C	SKKanGAS inh 60 (no result: PfHsp90 yeast 2)
S=c1[nH]nc(C2CCCCC2)n1/N=C/c1c(Cl)cccc1Cl	SKKanGAS inh 52
COc1cccc(/C=N/NC(=O)c2nnn(-c3nonc3N)c2C(C)C)c1OCc1ccc(F)cc1	SKKanGAS inh 60.3
CCN(CC)S(=O)(=O)c1cccc(C(=O)NCC(c2ccccc2)N(C)C)c1 (stereo not drawn)	PfHsp90 yeast 2 107
CC(C)OC(=O)c1c2nc3ccccc3nc2n2c1[nH]c(=O)c1ccccc12	SKKanGAS inh 55.3 (no result: V-ATPase pH, PfHsp90 yeast 2)
c1cn2c(NC3CCCCC3)c(-c3ccc(SC4CCCCC4)cc3)nc2cn1	SKKanGAS inh 89
CC1(C(=O)OCC(=O)Nc2nnc(-c3ccccc3)o2)CC1(Cl)Cl (stereo not drawn)	SKKanGAS inh 73.2
Cc1ccc(Cl)cc1NC(=S)N/N=C/c1cccc2ccccc12	SKKanGAS inh 80.1
COc1ccc(/C=C/c2ccc3ccccc3[n+]2C)cc1OC	none
Cc1ccc(-c2ccc([C@H]3[C@H]4C=CC[C@@H](C)[C@@H]4C(=O)N3Cc3ccccc3)c(F)c2)cc1	none
O=C1NC(NS(=O)(=O)c2ccccc2)(C(F)(F)F)C(=O)N1c1cccc(Cl)c1 (stereo not drawn)	none
O=C(NNC(=O)c1ccccc1OCc1ccc(F)cc1)c1ccccc1O	SKKanGAS inh 92.9
Cc1cc(COC(=O)C2N3C(=O)[C@@H](NC(=O)COc4ccccc4)[C@H]3SC2(C)C)on1 (stereo partly drawn)	SKKanGAS inh 103
O=C(COc1ccccc1)NNC(=S)NC(=O)c1ccccc1	SKKanGAS inh 74.9
Cc1cccc(C(=O)NNC2=C(C(=O)C(F)(F)F)CCC2)c1O	SKKanGAS inh 104.4
CC(C)c1ccc(C(=O)Nc2ccc(S(=O)(=O)NC3=NCCCCC3)cc2)cc1	none (no result: PfHsp90 yeast 2, tim23-1 inh, tim10-1 inh, TIM10 inh, SKKanGAS inh)
CC1=NN(c2ccc(C)cc2)C(=O)/C1=C\C=C\c1ccccc1	none
CC(Sc1ccc(S(=O)(=O)N(C)C)cn1)C(=O)NC1CCCC1 (stereo not drawn)	none (no result: SKKanGAS inh)
COCCCN(C(=S)Nc1ccc(C)cc1Cl)C(C)c1ccncc1 (stereo not drawn)	none
Cc1ccc(OCC(=O)N2CCCCCC2)c(C)c1	none
CC(=O)Nc1ccc(OCC(=O)N(CC(C)C)C2CCS(=O)(=O)C2)cc1 (stereo not drawn)	none
COc1ccc(-c2nnc3n(CCc4ccccc4)c(=O)c4ccccc4n23)c(OC)c1	PfHsp90 yeast 2 107.2
CN(CCO)CCC(=O)NC1(C)CS(=O)(=O)CC1S(=O)(=O)O (stereo not drawn)	none
O=C(CNc1cccc2ccccc12)N/N=C/c1ccc[nH]1	SKKanGAS inh 49.7
COc1cc(CC(=O)OCC(=O)N(C)C2CCCCC2)cc(OC)c1OC	none (no result: SKKanGAS inh)
Cc1ccc2nc(/N=C(\N)NC(=O)NC3CCCCC3)nc(C)c2c1	SKKanGAS inh 53
C#CCOCCOCCOCCNc1nc(N2CCN(C(=O)CCCCCCCCCCNC(=O)Cn3cc(C[C@@H](C)O)nn3)CC2)nc(N2CCN(C(=O)CCCCCCCCCCNC(=O)Cn3cc(C[C@@H](C)O)nn3)CC2)n1	none (no result: SKKanGAS inh)
Oc1c(Br)cc(/C=N/Nc2ccc(Cl)nn2)cc1Br	SKKanGAS inh inconclusive

Screens from PubChem.
